The supplement of paper PMC11732987, “Enantioselective OTUD7B fragment discovery through chemoproteomics screening and high-throughput optimisation” (Communications Chemistry, 2025)
Values without a mark were called inactive.

What was measured:
Assay in all cases: log2 ratio of Biotin-Ahx-Ub-VS probe labelling (fragment/DMSO); higher = less target engagement (more negative = stronger competition), active = hit call of the paper (q ≤ 0.05, log2 ratio ≤ -1)
Settings in all cases: compound concentration: 200 uM; treatment time: 3 h
USP34 = USP34 (UniProt Q70CQ2)
USP34, sequence (Q70CQ2 whole entry, the tested form may be a part): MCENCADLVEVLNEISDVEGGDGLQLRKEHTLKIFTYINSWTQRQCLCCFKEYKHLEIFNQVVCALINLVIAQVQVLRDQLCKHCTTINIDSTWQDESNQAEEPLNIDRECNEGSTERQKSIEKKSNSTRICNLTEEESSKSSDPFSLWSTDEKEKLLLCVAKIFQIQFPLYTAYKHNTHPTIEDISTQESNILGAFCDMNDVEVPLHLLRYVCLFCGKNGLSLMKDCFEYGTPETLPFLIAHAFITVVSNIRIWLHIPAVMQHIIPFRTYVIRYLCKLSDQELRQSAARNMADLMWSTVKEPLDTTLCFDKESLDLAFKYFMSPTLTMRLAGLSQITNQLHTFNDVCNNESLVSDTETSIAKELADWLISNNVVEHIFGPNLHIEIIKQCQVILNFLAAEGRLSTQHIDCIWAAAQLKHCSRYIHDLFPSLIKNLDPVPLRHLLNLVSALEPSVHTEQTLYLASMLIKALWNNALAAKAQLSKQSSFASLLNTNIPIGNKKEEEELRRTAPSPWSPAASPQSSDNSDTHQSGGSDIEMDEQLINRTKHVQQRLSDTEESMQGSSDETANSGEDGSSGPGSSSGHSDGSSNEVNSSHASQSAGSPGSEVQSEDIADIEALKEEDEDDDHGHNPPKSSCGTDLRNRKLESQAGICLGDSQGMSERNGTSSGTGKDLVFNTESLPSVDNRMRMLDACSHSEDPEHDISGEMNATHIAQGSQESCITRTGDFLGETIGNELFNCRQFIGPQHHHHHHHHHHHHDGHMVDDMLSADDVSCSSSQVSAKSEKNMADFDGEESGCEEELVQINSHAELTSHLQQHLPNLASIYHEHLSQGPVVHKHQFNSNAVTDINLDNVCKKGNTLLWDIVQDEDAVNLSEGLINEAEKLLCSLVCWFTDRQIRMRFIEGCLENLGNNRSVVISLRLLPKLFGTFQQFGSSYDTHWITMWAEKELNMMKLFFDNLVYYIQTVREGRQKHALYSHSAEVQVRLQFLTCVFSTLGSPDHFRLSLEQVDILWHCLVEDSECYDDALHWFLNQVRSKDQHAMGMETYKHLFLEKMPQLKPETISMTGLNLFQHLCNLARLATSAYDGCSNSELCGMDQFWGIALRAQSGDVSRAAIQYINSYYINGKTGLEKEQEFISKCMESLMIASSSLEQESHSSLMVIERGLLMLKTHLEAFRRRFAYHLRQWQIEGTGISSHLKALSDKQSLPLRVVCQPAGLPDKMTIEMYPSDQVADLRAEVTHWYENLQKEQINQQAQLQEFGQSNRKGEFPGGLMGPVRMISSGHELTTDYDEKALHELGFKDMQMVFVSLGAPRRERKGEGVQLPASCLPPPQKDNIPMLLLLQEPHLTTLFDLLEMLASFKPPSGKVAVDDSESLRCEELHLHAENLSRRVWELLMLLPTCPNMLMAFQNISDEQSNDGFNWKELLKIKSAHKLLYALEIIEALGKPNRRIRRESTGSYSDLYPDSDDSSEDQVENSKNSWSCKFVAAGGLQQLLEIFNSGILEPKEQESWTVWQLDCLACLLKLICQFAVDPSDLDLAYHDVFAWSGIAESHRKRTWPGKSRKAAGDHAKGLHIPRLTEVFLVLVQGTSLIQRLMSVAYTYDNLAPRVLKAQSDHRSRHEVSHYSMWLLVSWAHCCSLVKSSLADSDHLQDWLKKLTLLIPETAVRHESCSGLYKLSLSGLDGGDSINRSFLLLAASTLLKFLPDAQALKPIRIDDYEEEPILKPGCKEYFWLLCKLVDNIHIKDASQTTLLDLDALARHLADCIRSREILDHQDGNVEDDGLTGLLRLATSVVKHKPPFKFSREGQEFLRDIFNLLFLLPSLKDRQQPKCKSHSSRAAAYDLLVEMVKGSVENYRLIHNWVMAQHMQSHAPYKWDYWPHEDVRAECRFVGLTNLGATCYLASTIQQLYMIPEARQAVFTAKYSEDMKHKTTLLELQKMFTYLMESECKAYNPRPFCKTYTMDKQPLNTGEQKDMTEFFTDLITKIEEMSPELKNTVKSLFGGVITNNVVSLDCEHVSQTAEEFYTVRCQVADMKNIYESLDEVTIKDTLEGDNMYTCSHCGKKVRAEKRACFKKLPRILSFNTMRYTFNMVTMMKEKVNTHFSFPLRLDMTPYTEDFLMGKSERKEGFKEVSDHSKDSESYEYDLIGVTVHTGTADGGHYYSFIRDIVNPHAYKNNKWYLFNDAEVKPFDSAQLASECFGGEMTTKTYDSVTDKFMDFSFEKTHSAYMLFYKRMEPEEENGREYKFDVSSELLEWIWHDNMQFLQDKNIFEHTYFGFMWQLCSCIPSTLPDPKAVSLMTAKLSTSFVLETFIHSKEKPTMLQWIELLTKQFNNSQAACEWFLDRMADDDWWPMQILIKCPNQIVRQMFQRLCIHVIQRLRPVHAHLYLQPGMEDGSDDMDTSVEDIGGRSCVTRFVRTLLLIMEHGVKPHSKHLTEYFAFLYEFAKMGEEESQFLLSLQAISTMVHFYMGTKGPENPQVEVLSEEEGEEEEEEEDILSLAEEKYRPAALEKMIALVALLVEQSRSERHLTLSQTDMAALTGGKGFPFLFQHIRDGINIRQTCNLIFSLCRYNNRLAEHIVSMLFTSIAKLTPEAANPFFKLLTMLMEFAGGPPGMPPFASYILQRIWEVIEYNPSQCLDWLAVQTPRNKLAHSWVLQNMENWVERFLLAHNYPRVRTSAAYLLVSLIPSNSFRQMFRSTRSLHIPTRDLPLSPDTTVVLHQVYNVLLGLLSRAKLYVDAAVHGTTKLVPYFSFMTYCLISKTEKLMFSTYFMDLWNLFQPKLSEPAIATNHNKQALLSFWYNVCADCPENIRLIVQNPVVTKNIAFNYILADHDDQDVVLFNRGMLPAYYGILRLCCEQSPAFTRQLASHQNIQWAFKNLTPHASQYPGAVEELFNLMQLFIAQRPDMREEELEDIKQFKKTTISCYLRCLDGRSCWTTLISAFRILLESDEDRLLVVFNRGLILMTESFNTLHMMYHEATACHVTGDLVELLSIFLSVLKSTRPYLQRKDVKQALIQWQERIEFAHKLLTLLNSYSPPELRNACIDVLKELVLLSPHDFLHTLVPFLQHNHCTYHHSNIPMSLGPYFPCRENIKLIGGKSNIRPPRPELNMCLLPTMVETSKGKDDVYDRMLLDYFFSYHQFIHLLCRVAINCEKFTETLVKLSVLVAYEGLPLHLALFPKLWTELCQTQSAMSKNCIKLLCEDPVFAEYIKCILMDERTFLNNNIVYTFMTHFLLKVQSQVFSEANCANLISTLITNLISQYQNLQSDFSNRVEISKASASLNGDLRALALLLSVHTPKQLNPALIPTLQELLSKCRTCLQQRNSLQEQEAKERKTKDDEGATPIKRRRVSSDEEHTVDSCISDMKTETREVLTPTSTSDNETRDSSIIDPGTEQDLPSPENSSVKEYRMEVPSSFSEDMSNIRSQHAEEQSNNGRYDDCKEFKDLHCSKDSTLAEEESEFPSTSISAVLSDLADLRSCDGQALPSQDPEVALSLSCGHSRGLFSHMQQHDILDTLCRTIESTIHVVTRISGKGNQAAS
Method in brief: (§1)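 Triplicate samples of HEK293T lysate, 495 µg each, received fragment at 200 µM or vehicle for 3 h, followed by Biotin-Ahx-Ub-VS (0.5 µM final) for 1 h. After NeutrAvidin enrichment of labelled DUBs and LysC/trypsin digestion, peptides were run by diaPASEF LC-MS/MS. The values are average log2 fragment/vehicle ratios from global-median-normalised Spectronaut label-free quantities, tested by unpaired t-test on proteins having ≥2 unique peptides.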

USP36 = target: T1, USP36 (UniProt Q9P275)
T1 sequence (whole entry): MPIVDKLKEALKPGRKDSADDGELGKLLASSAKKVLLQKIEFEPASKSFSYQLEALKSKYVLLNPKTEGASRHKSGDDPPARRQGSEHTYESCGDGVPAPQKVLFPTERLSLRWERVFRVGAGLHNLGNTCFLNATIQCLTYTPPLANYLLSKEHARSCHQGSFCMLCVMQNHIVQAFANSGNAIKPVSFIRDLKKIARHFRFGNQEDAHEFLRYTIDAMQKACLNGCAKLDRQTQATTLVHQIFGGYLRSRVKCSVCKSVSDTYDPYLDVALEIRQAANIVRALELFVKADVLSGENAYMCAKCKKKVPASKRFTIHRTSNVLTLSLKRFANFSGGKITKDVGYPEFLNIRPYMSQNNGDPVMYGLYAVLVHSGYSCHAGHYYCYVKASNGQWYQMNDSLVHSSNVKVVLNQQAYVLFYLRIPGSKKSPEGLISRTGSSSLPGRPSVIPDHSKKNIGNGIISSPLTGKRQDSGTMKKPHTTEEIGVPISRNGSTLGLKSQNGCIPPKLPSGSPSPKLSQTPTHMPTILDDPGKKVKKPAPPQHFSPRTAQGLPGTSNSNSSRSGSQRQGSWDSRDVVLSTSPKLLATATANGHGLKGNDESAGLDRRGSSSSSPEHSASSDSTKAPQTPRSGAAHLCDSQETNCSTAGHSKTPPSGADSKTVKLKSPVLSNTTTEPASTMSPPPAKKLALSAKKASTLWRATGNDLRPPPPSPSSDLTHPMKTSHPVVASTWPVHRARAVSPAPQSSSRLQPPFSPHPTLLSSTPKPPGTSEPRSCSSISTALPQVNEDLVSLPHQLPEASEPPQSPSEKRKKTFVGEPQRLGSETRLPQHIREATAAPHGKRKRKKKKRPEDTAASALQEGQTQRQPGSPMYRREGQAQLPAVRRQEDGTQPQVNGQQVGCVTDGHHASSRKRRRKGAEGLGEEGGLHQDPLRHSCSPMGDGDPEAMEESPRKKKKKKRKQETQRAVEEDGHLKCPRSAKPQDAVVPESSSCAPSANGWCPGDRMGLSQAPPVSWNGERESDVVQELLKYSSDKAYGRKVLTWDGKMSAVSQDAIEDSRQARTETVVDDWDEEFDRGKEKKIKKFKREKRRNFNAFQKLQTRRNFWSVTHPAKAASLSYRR
Method in brief: as §1

USP38 = target: T2, USP38 (UniProt Q8NB14)
T2 sequence (whole entry): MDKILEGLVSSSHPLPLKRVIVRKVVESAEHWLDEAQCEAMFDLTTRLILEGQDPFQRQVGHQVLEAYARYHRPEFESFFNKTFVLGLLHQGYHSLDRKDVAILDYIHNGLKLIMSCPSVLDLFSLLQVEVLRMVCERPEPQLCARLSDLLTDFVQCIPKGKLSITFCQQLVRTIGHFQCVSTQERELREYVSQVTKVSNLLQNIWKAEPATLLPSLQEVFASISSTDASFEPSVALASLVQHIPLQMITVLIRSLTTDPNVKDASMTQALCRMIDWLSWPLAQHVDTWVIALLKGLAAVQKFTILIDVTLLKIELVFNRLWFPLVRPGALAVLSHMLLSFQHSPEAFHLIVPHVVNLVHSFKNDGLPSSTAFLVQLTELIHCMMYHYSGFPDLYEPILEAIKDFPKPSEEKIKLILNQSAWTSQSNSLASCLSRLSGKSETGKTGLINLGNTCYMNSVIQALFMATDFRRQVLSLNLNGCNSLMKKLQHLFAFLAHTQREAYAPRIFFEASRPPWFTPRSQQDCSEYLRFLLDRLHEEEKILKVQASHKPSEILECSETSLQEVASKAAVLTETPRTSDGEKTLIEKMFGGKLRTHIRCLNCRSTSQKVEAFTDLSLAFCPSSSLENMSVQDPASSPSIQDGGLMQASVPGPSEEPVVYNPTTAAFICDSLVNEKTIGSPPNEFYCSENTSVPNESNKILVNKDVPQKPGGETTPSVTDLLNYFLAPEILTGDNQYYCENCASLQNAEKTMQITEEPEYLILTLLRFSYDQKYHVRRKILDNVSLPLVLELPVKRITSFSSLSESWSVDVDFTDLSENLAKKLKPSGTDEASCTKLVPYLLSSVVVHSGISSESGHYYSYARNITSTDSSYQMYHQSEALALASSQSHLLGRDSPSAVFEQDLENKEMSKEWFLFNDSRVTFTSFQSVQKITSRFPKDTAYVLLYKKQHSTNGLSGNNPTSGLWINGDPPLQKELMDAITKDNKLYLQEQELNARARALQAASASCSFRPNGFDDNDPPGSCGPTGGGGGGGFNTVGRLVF
Method in brief: as §1

USP39 = target: T3, USP39 (UniProt Q53GS9)
T3 sequence (whole entry): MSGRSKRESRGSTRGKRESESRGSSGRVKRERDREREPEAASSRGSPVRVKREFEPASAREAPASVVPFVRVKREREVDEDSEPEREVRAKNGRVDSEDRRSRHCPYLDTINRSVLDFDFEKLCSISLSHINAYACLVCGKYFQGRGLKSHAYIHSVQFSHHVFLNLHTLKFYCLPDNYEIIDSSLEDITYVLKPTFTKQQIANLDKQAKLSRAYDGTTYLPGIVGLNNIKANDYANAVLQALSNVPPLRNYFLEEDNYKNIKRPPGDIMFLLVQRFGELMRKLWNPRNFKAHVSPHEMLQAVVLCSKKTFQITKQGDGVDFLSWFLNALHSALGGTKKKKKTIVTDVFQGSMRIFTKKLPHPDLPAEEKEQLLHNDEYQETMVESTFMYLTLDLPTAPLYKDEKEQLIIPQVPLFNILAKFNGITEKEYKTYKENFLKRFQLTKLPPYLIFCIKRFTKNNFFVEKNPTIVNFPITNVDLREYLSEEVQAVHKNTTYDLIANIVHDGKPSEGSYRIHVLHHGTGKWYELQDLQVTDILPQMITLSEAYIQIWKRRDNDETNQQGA
Method in brief: as §1

USP4 = target: T4, USP4 (UniProt Q13107)
T4 sequence (whole entry): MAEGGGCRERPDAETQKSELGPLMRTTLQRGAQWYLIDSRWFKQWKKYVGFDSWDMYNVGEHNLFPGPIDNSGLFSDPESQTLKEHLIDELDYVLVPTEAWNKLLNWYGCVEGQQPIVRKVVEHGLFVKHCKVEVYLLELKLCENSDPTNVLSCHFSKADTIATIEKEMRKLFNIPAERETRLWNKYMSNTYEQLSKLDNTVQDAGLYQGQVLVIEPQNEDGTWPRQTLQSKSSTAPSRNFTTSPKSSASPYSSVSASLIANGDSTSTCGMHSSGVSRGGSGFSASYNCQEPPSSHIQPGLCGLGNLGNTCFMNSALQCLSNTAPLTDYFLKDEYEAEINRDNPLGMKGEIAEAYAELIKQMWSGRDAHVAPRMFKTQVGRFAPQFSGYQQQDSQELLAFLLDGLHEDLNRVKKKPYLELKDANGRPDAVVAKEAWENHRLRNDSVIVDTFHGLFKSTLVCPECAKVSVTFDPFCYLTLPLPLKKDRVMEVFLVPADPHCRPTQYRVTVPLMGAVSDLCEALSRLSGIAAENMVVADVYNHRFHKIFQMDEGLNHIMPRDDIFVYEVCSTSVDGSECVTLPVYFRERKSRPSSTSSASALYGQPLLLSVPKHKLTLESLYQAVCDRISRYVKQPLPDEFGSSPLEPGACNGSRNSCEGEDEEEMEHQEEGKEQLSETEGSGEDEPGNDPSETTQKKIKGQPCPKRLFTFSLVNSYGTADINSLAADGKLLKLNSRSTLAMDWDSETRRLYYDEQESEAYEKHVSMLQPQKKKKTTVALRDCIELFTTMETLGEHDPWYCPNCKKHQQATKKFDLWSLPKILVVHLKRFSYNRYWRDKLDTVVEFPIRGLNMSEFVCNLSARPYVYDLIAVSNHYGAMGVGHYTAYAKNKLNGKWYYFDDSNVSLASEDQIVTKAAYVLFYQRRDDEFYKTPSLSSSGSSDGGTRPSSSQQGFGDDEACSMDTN
Method in brief: as §1

O=C(CCl)N1CCc2[nH]c3ccccc3c2C1
log2 ratio of Biotin-Ahx-Ub-VS probe labelling (USP34): -0.571
log2 ratio of Biotin-Ahx-Ub-VS probe labelling (USP36): 0.0133
log2 ratio of Biotin-Ahx-Ub-VS probe labelling (USP38): -0.674
log2 ratio of Biotin-Ahx-Ub-VS probe labelling (USP39): 5.6e-06
log2 ratio of Biotin-Ahx-Ub-VS probe labelling (USP4): -1.51 (active)
